Where a name gives a salt, the structure may show the parent alone. ± gives the uncertainty stated by the source.
Tested on: U87
Test: cell viability relative to vehicle control; higher = less growth inhibition (less active)
Conditions: 10 µM; 72 h
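Note: viable cell number estimated from Alamar Blue fluorescence read at 560/90, part of a single-dose primary screen of an FDA-approved drug library.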

Question: How did the cell viability turn out when `CCOC(=O)c1ccc(OC(=O)CCCCCNC(=N)N)cc1` [Gabexate] was run?
Answer: 98.6 ± 3.2%

Question: For `CCOc1cc(CC(=O)N[C@@H](CC(C)C)c2ccccc2N2CCCCC2)ccc1C(=O)O`, which cell viability is on record?
Answer: 105 ± 1.5%

Question: `Cc1ncc([N+](=O)[O-])n1CCO` was tested. Which cell viability did it give?
Answer: 104 ± 1.2%

Question: For `CN1CCC(=C2c3ccccc3C=Cc3ccccc32)CC1` [Cyproheptadine], which cell viability is on record?
Answer: 103.33 ± 0.068%

Question: `CNCC[C@@H](Oc1ccccc1C)c1ccccc1` was tested. Which cell viability did it give?
Answer: 108.2 ± 1%

Question: `O=C1CN2Cc3c(ccc(Cl)c3Cl)N=C2N1` was tested. Which cell viability did it give?
Answer: 103 ± 2.1%

Question: `CC(C)[C@H](N)C(=O)OCCOCn1cnc2c(=O)nc(N)[nH]c21` was tested. Which cell viability did it give?
Answer: 103 ± 1.8%

Question: With `CC[C@H](C)C(=O)O[C@H]1C[C@H](O)C=C2C=C[C@H](C)[C@H](CC[C@@H](O)C[C@@H](O)CC(=O)O)[C@H]21` [PRAVASTATIN Sodium] as the molecule, how does the cell viability read?
Answer: 105.9 ± 0.46%

Question: With `CC(c1cc2ccccc2s1)N(O)C(N)=O` (centres undefined) as the molecule, how does the cell viability read?
Answer: 104.1 ± 1%

Question: `O=C(CCCN1CCC(O)(c2ccc(Cl)cc2)CC1)c1ccc(F)cc1` [Haloperidol] was tested. Which cell viability did it give?
Answer: 107.5 ± 0.44%

Question: How did the cell viability turn out when `CC(=O)[C@]1(O)Cc2c(O)c3c(c(O)c2[C@@H](O[C@H]2C[C@H](N)[C@H](O)[C@H](C)O2)C1)C(=O)c1ccccc1C3=O` [Idarubicin HCL] was run?
Answer: 31.6 ± 2.3%

Question: How did the cell viability turn out when `CCCN[C@H]1CCc2nc(N)sc2C1` [Pramipexole] was run?
Answer: 92.5 ± 8.8%

Question: Which cell viability does the source give for `Cc1nc(=O)c2cc(CN(C)c3ccc(C(=O)N[C@@H](CCC(=O)O)C(=O)O)s3)ccc2[nH]1` here?
Answer: 85.4 ± 1.4%

Question: Which cell viability does the source give for `O=C(CCNNC(=O)c1ccncc1)NCc1ccccc1` here?
Answer: 107.8 ± 0.97%

Question: How did the cell viability turn out when `COCCCC/C(=N\OCCN)c1ccc(C(F)(F)F)cc1` [Fluvoxamine] was run?
Answer: 106 ± 1.5%

Question: How did the cell viability turn out when `Nc1nc(N)nc(-c2cc(Cl)ccc2Cl)n1` was run?
Answer: 95.63 ± 0.69%

Question: How did the cell viability turn out when `COC(=O)C1=C(C)NC(C)=C(C(=O)OCC(C)C)C1c1ccccc1[N+](=O)[O-]` (centres undefined) [Nisoldipine] was run?
Answer: 48.4 ± 5%

Question: With `Cc1c(C(=O)NN2CCCCC2)nn(-c2ccc(Cl)cc2Cl)c1-c1ccc(I)cc1` as the molecule, how does the cell viability read?
Answer: 106 ± 1.3%

Question: Which cell viability does the source give for `CC(Cc1ccccc1)(NC(=O)CN)c1ccccc1` (racemic) here?
Answer: 93.1 ± 3.1%

Question: For `Nc1[nH]c(=O)ncc1F`, which cell viability is on record?
Answer: 102 ± 1.7%

Question: How did the cell viability turn out when `COC(=O)C1=C(C)NC(C)=C(C(=O)OC(C)C)C1c1cccc2nonc12` (centres undefined) was run?
Answer: 104.2 ± 0.44%

Question: How did the cell viability turn out when `CC(=O)[C@H]1CC[C@H]2[C@@H]3CCC4=CC(=O)CC[C@]4(C)[C@H]3CC[C@]12C` was run?
Answer: 107 ± 3%

Question: With `C[N+]1(C)CCC(OC(=O)C(O)(c2ccccc2)C2CCCC2)C1` (centres undefined) [Glycopyrrolate] as the molecule, how does the cell viability read?
Answer: 103 ± 1.1%

Question: With `OCCN1CCN(CCCN2c3ccccc3Sc3ccc(C(F)(F)F)cc32)CC1` [Fluphenazine] as the molecule, how does the cell viability read?
Answer: 104.3 ± 0.93%

Question: How did the cell viability turn out when `CC(C)(C)NC(=O)[C@H]1CC[C@H]2[C@@H]3CC[C@H]4NC(=O)C=C[C@]4(C)[C@H]3CC[C@]12C` was run?
Answer: 104.8 ± 0.76%

Question: `Cc1nccn1CC1CCc2c(c3ccccc3n2C)C1=O` (centres undefined) [Ondansetron] was tested. Which cell viability did it give?
Answer: 99.8 ± 1.5%

Question: `CNNCc1ccc(C(=O)NC(C)C)cc1` [Procarbazine] was tested. Which cell viability did it give?
Answer: 104.4 ± 0.86%

Question: Which cell viability does the source give for `CCC(C)n1ncn(-c2ccc(N3CCN(c4ccc(OCC5COC(Cn6cncn6)(c6ccc(Cl)cc6Cl)O5)cc4)CC3)cc2)c1=O` (centres undefined) here?
Answer: 21.4 ± 2.1%

Question: With `O=c1c(O[C@@H]2O[C@H](CO)[C@H](O)[C@H](O)[C@H]2O)c(-c2ccc(O)c(O)c2)oc2cc(O)cc(O)c12` as the molecule, how does the cell viability read?
Answer: 106 ± 1.8%

Question: With `Nc1c2c(nc3ccccc13)CCCC2` as the molecule, how does the cell viability read?
Answer: 110 ± 18%

Question: How did the cell viability turn out when `CCCN[C@H]1CCc2nc(N)sc2C1` was run?
Answer: 105 ± 1.9%

Question: `C#C[C@]1(O)CC[C@H]2[C@@H]3CCc4cc(OC)ccc4[C@H]3CC[C@@]21C` was tested. Which cell viability did it give?
Answer: 102.9 ± 0.33%

Question: For `CC1=Nc2ccc(Cl)cc2S(=O)(=O)N1`, which cell viability is on record?
Answer: 101 ± 1.6%

Question: `COc1nc(C)nc(Cl)c1NC1=NCCN1` was tested. Which cell viability did it give?
Answer: 102 ± 1.7%

Question: Which cell viability does the source give for `COc1ccc(C2CNC(=O)C2)cc1OC1CCCC1` (centres undefined) here?
Answer: 99.3 ± 1.2%

Question: Which cell viability does the source give for `O=C1Nc2ccccc2/C1=C1/Nc2ccccc2C1=O` [indirubin] here?
Answer: 99.6 ± 1.4%

Question: Which cell viability does the source give for `O=C(O[C@@H]1Cc2c(O)cc(O)cc2O[C@@H]1c1cc(O)c(O)c(O)c1)c1cc(O)c(O)c(O)c1` [Epigallocatechin gallate] here?
Answer: 77.8 ± 4.2%

Question: For `CCCc1nc(C)c2c(=O)nc(-c3cc(S(=O)(=O)N4CCN(CC)CC4)ccc3OCC)[nH]n12`, which cell viability is on record?
Answer: 107.7 ± 0.41%

Question: For `Nc1nc2ccc(Cl)cc2c2nc(-c3ccco3)nn12`, which cell viability is on record?
Answer: 93.4 ± 5.3%

From the supplement of paper PMC3898565
